# Experimental data: the supplement of paper PMC3334620
# Whole data set: some 33,000 sequences, median “E-score (-0.5 to 0.5)” near -0.035, cut for the highest 2% near 0.35. Only a selection was taken, and the highest values are over-represented in it overall.
# Target: T1, Pdr3 (UniProt P33200)
# T1 sequence: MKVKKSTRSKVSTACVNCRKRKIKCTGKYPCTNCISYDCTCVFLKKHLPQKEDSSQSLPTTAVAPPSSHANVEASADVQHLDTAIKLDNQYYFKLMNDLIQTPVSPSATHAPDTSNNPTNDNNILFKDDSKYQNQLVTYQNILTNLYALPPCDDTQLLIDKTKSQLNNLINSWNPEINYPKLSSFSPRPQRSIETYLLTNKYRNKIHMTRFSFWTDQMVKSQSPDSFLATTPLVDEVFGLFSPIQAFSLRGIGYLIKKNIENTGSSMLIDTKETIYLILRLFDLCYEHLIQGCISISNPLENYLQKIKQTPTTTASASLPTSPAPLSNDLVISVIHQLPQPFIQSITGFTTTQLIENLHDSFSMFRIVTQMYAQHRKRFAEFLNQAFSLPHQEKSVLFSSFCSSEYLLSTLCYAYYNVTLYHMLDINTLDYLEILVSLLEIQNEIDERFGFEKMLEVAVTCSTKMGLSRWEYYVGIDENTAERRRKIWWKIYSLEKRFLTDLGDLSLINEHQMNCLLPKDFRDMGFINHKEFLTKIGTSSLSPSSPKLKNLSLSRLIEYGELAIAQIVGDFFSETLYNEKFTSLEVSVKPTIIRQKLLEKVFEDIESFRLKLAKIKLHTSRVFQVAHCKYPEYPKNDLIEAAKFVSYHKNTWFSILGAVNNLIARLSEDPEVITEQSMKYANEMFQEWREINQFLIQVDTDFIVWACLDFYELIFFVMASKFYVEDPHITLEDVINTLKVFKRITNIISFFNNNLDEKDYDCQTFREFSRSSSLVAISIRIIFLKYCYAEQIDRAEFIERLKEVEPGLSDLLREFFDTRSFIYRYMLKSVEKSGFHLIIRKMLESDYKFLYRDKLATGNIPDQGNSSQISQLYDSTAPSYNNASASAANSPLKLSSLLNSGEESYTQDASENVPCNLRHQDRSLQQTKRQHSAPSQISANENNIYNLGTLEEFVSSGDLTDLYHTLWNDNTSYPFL
# Test: PBM E-score (8-mer binding enrichment) (E-score (-0.5 to 0.5)); higher = stronger / more preferred TF binding
# Conditions: protein concentration: 200 nM; construct: GST-full length
# In short: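 Using PURExpress in vitro transcription/translation, GST-tagged yeast transcription factors were made in full-length or DNA-binding-domain form. These were applied at about 100-200 nM to double-stranded universal all-10-mer Agilent arrays, and bound protein was detected with fluorescent anti-GST. Scans were normalised with masliner before the Universal PBM Analysis Suite assigned E-scores to ungapped eight-base words pooled with their reverse complements.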
row,Sequence,PBM E-score
1,CAATTCCA,0.0797
2,CTCTTCCC,0.0704
3,ACCAAGGT,-0.0204
4,ATCGGAAT,0.43
5,CGCGGTAA,0.36
6,AGCCGGGA,0.3
7,ACTCCATA,-0.0901
8,AGCCTTAG,-0.37
9,GTTTTAGA,-0.0726
10,CCGAGCCG,0.359
11,GGACAACC,0.0553
12,CCGACGAA,0.193
13,ACGGAACT,0.48
14,GTGACGGA,0.31
15,ATTCACCG,0.254
16,CTGGCGGA,0.131
17,GAATGGGC,0.186
18,CATCCGGC,0.295
19,CACGCGGA,0.38
20,CCTTCCGC,0.38
21,GAACGGAC,0.259
22,TAGCCGAA,0.0812
23,CTACGGAC,0.0596
